Rows were chosen to be rich in hits. Some 12% of all compounds tested hit in one or more screens of this group.
BAZ2B inh – qHTS Assay for Inhibitors of BAZ2B. hit rate 4.4% among 360,000. AlphaScreen BAZ2B-H3K14Ac peptide displacement. AID 504333, 2011. Potency, µM (doses to about 114 µM), usual class: inhibitors; further: nearly all actives have a fitted effect of over 60% in size
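Inhibition is scored as reduced AlphaScreen emission. The BAZ2B/b-H3(5-23)K14Ac complex (50 nM each) in PBS pH 7.4, 0.01% Tween-20 meets compound (up to 110 uM) for 30 min at RT before bead addition.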
HP1b binding inh – HTS for Inhibitors of HP1-beta Chromodomain Interactions with Methylated Histone Tails; AlphaScreen HP1-beta / biotin-H3K9me3 peptide binding; Potency, µM (top dose mostly 114 µM), usual class: inhibitors; hit rate 0.56% among 390,000; AID 540317, 2011; further: nearly all actives have a fitted effect of over 70% in size
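AlphaScreen: HP1-beta (50 nM) preformed 30 min with biotin-H3(1-18)K9me3 peptide (50 nM) in PBS pH 7.4, 0.01% Tween-20. Compound added for 30 min at RT, then streptavidin donor/nickel chelate acceptor beads (10 ug/mL) for 30 min.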
L3MBTL1 block – qHTS Assay for the Inhibitors of L3MBTL1; Lethal(3)malignant brain tumor-like protein 1 (Homo sapiens), Q9Y468; AlphaScreen L3MBTL1–H3K9me1 peptide binding; Potency, µM (doses to about 57.1 µM), hits mostly inhibitors; hit rate 0.66% among 230,000; AID 485360, 2010; further: nearly all actives have a fitted effect of over 60% in size
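AlphaScreen proximity signal between nickel-chelate acceptor and streptavidin donor beads (final 10 ug/mL) reports binding of 50 nM L3MBTL1 to 75 nM biotin-H3 K9me1 peptide; complex incubated with compounds 30 min at room temperature; cefsulodin titration as control.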
Sfp inh – qHTS Assay for Inhibitors of Bacillus subtilis Sfp phosphopantetheinyl transferase (PPTase); 4'-phosphopantetheinyl transferase ffp (Bacillus subtilis), Q9F4F7; Biochemical Sfp PPTase activity, qHTS; Potency, µM, usual class: inhibitors; hit rate 3.5% among 310,000; AID 1490, 2009;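 further: the enzyme is Sfp with the accession as filed and its product quenches rhodamine fluorescence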
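Buffer: 50 mM Hepes-Na pH 7.6, 10 mM MgCl2, 0.01% Nonidet P-40, 0.01% BSA. Enzyme 15 nM, pre-exposed to compound 15 min; substrates then added and fluorescence change tracked over 30 min.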
G9a block – qHTS Assay for Inhibitors of Histone Lysine Methyltransferase G9a; AID 504332, 2011; Histone-lysine N-methyltransferase EHMT2 (Homo sapiens), Q96KQ7; Potency, µM (highest dose often 102 µM), most hits filed as inhibitors; hit rate 8.8% among 350,000; G9a H3K9 monomethylation, AlphaScreen, 2 h; further: nearly all actives have a fitted effect of over 75% in size
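Chemiluminescent proximity detection of H3K9 monomethylation, read after 10 min bead incubation in the dark. Reaction: 20 nM G9a, 500 nM biotin-H3K9 peptide, 20 uM SAM cofactor, 2 h, room temperature, following 15 min enzyme-compound preincubation.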
JMJD2A Tudor – qHTS Assay for Inhibitors of JMJD2A-Tudor Domain | Lysine-specific demethylase 4A (Homo sapiens), O75164 | AlphaScreen JMJD2A-Tudor / H3K4me3 peptide binding | Potency, µM (series often up to 114 µM), most hits filed as inhibitors | hit rate 4.4% among 390,000 | AID 504339, 2011; further: nearly all actives have a fitted effect of over 50% in size
Numbers stand for hits; ! = not confirmed by another sample; [ ] = another dose, or the depositor's remark. The call rests on the fitted dose curve; in most records, active means well fitted curve in the direction sought with a large enough effect; inconclusive means small, poorly fitted or top-dose-only effect, or another doubt; inactive means no such curve, though single readings can be large; an effect the other way counts as inactive or inconclusive.

For CN(C)c1ccc(-c2ccc3ncnc(N(C)Cc4ccco4)c3c2)cc1 the results were Sfp inh inactive and G9a block inactive[0.501 µM].
For COc1ccc(OCC(=O)Nc2c(C(=O)N3CCN(c4ccccc4)CC3)oc3ccccc23)cc1 the results were BAZ2B inh inactive, HP1b binding inh inactive, G9a block inactive and JMJD2A Tudor inactive.
For CCn1c2ccccc2c2cc(CNCCCN3CCOCC3)ccc21 the results were BAZ2B inh inactive, HP1b binding inh inactive, Sfp inh inactive, G9a block inconclusive and JMJD2A Tudor inactive.
For COc1ccc(S(=O)(=O)N2CCCC2)cc1C(=O)O the results were BAZ2B inh inactive, HP1b binding inh inactive, L3MBTL1 block inactive, Sfp inh inactive and JMJD2A Tudor inactive.
O=C(NN=C1CCCC1)c1cc(O)cc(O)c1 was read as BAZ2B inh 79µM, HP1b binding inh inconclusive, Sfp inh inactive and JMJD2A Tudor inconclusive.
Cc1ccc(-n2cc(C(=O)O)c(=O)cc2C)c(C)c1 was read as BAZ2B inh inconclusive, HP1b binding inh inactive, L3MBTL1 block inactive, Sfp inh inactive, G9a block 50.1µM and JMJD2A Tudor inactive.
Screening COc1cc(/C=C2\SC(=N)N(c3ccc(F)cc3)C2=O)ccc1O returned BAZ2B inh inactive, HP1b binding inh inactive, Sfp inh inactive, G9a block inactive and JMJD2A Tudor inactive.
Screening Cc1ncc(CN2CCCC(C(=O)Nc3ccc(-c4ccco4)cc3)C2)cn1 (stereo unspecified) returned BAZ2B inh 79µM, HP1b binding inh inactive, Sfp inh 32µM, G9a block inactive[0.501 µM] and JMJD2A Tudor inactive.
Screening O=C(CCN(CCO)Cc1ccccc1)Nc1ccc(Br)cc1 returned BAZ2B inh inactive, HP1b binding inh inactive, L3MBTL1 block inactive, Sfp inh inactive, G9a block inactive and JMJD2A Tudor inactive.
For Nc1c(N=Nc2ccc(-c3ccc(N=Nc4cc(S(=O)(=O)O)c5ccccc5c4N)cc3)cc2)cc(S(=O)(=O)O)c2ccccc12 the results were Sfp inh 44.7µM and G9a block 3.55µM.
For COc1c(Cl)cc(-c2noc(C)c2C(=O)NCCc2ccc(C)cc2)cc1Cl the results were BAZ2B inh inactive, HP1b binding inh inactive, Sfp inh inactive, G9a block inactive and JMJD2A Tudor inactive.
CCc1nn(CC(=O)N2CC(C)CC(C)C2)c(=O)c2cccn12 (stereo unspecified) was read as BAZ2B inh inactive, HP1b binding inh inactive, Sfp inh inactive, G9a block inactive and JMJD2A Tudor inactive.
Cc1ccc(N=C/C(C(=O)C(F)(F)F)=C(\O)c2ccco2)cc1Cl was read as BAZ2B inh inactive, HP1b binding inh inactive, L3MBTL1 block inactive, Sfp inh inactive, G9a block 45µM and JMJD2A Tudor inconclusive.
For CCn1nc([N+](=O)[O-])c(C(C#N)c2nc3ccccc3n2C)c(Cl)c1=O (stereo unspecified) the results were BAZ2B inh 40µM, HP1b binding inh inconclusive, L3MBTL1 block inactive, Sfp inh inactive, G9a block inconclusive and JMJD2A Tudor inconclusive.
Screening O=C(c1ccc([N+](=O)[O-])o1)N1CCN(c2nc3c(F)cc(F)cc3s2)CC1 returned BAZ2B inh inactive, HP1b binding inh inactive, L3MBTL1 block inactive, G9a block 45µM and JMJD2A Tudor inconclusive.
`OCCOCCN1CCN(C2=Nc3ccccc3Sc3ccccc32)CC1` gave BAZ2B inh inactive, HP1b binding inh inactive, Sfp inh 50.1µM!, G9a block inactive[12.7 µM] and JMJD2A Tudor inactive.
COc1cccc(C2=CC(c3ccc(C)cc3)n3ncnc3N2)c1 (stereo unspecified) was read as BAZ2B inh inactive, L3MBTL1 block inactive, Sfp inh inactive and G9a block 40µM.
Screening CC(C)NC(=O)NC(=O)COc1ncnc2sccc12 returned BAZ2B inh inactive, HP1b binding inh inconclusive, L3MBTL1 block inactive, Sfp inh inactive, G9a block 50.1µM and JMJD2A Tudor inconclusive.
Screening CN(C)CCn1nnnc1SCC1=C(C(=O)O)N2C(=O)[C@@H](NC(=O)Cc3csc(N)n3)[C@H]2SC1 returned BAZ2B inh 50µM, HP1b binding inh inactive, L3MBTL1 block 28µM, G9a block 16µM and JMJD2A Tudor 56µM.
For NCCCNCCCCNCCCN the results were HP1b binding inh inactive, L3MBTL1 block inactive, Sfp inh inconclusive, G9a block 13µM! and JMJD2A Tudor inactive.
Screening Cc1ccc(-c2csc3nc[nH]c(=S)c23)cc1 returned BAZ2B inh inconclusive, HP1b binding inh inactive, L3MBTL1 block inactive, Sfp inh inactive, G9a block inactive and JMJD2A Tudor inactive.
For CCn1nnnc1SCC(=O)N1CCN(c2ccccc2)CC1 the results were BAZ2B inh inactive, HP1b binding inh inactive, Sfp inh inactive, G9a block inconclusive and JMJD2A Tudor inactive.
`Cc1c(Cl)ccc2c1NC(=O)[C@]21[C@@H]2C(=O)N(Cc3ccccc3)C(=O)[C@@H]2[C@@H]2CCCN21` gave BAZ2B inh inactive, HP1b binding inh inactive, L3MBTL1 block inactive, Sfp inh inactive, G9a block 44.7µM and JMJD2A Tudor inactive[11.4 µM].
`C[C@H]1OC(OC2C(O)[C@@H](O)C(OC3C(O)[C@@H](O)C(O)O[C@@H]3CO)O[C@@H]2CO)[C@H](O)C(O)C1N[C@H]1C=C(CO)[C@@H](O)[C@H](O)C1O` (stereo partly specified) gave Sfp inh inactive and G9a block inactive.
COc1ccccc1/C=C/c1ccc2cccc(O)c2n1 was read as BAZ2B inh inactive, HP1b binding inh inactive, Sfp inh inactive, G9a block inactive and JMJD2A Tudor inactive.
`CCCOc1ccc(C2C(C(=O)c3ccc(C)o3)=C(O)C(=O)N2Cc2ccco2)cc1OCC` (stereo unspecified) gave BAZ2B inh inconclusive, HP1b binding inh inactive, Sfp inh inactive and JMJD2A Tudor inconclusive.
`CCN(CC)c1ccc2c(Cl)c(Br)c(=O)oc2c1` gave BAZ2B inh inactive, HP1b binding inh inactive, L3MBTL1 block inactive, Sfp inh 56.2µM, G9a block inactive[0.0925 µM] and JMJD2A Tudor inactive.
`CCOC(=O)c1c(NC(=S)Nc2ccccc2)sc2c1CCCCC2` gave BAZ2B inh inactive, HP1b binding inh inactive, L3MBTL1 block inactive, Sfp inh inconclusive, G9a block inconclusive and JMJD2A Tudor inactive.
COc1ccc(C2C(C(=O)c3ccc(C)o3)=C(O)C(=O)N2c2cc(C)on2)cc1OC (stereo unspecified) was read as BAZ2B inh inactive, HP1b binding inh inactive, L3MBTL1 block inactive, Sfp inh inactive, G9a block inconclusive and JMJD2A Tudor inconclusive.

Screens as filed in PubChem.
